Laboratory results as given in PubChem BioAssay (NCI).
The panel holds about 83,000 compounds, 20% with a hit somewhere; the sample as a whole holds those more often.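 Method: cells in 96-well plates; compound added at one concentration; 48 h incubation; percent growth measured; values under 10 scored active.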 Activity calls are given as the source filed them.

The compounds below were run on NCI-H522 lung (assay: NCI-60 one-dose screen, 48 h (100 = growth as untreated, 0 = no growth, -100 = all killed)). Conditions: 10 µM.

| SMILES | growth |
| --- | --- |
| Cc1cc(CSc2ccc(Cl)cc2)ccc1N | 81.5% (inactive) |
| CC(=O)C(CO)C(=O)Nc1ccccc1 (stereo not given) | 82.3% (inactive) |
| Cc1nc2ccccc2c(=O)n1-c1cccc(OCc2cn(-c3cccc(O)c3)nn2)c1 | 72.1% (inactive) |
| CCCCCCCCCCN1CC2CCCCC2C1 (stereo not given) | 67.1% (inactive) |
| CCCCN(CCC)CCCCCCCCCCN1CCCc2ccccc21 | 62% (inactive) |
| C/C=C(/C)C(=O)OC1C=C(CO)C(=O)C(OC(=O)/C(C)=C\C)C1C(C)C (stereo not given) | -52.8% (active) |
| O=C1C(Cl)=C(Nc2ccc(Nc3ccccc3)c(NC3=C(Cl)C(=O)c4ccccc4C3=O)c2)C(=O)c2ccccc21 | 14.9% (inactive) |
| CN1CCN(Cc2ccc(NC(=O)c3cncc(C#Cc4c(N)ncc5ccc(F)cc45)c3)cc2C(F)(F)F)CC1 | 49.7% (inactive) |
| COc1cccc(CNC(=O)c2cccc(C3CC(=O)c4c(cc(OC)c(OC)c4OC)O3)c2)c1 (stereo not given) | 24.9% (inactive) |
| COC(=O)C1CC(=O)N(C(=O)Nc2ccc(Cl)cc2Cl)C1 (stereo not given) | 80.3% (inactive) |
| O=C(/C=C\c1ccc(NCc2ccc(C(=O)O)cc2)cc1)CCl | -78.1% (active) |
| CC1(C)NC(=S)NC1=O | 116% (inactive) |
| Cc1ccc(C(=O)Nc2ccc(CN3CCN(C)CC3)c(C(F)(F)F)c2)cc1C#Cc1cncc2ncccc12 | 2.81% (active) |
| COc1ccc(-c2nc(N)n(C(=S)Nc3ccccc3)n2)cc1 | 88.5% (inactive) |
| O=C(O)c1ccc(-c2nn(-c3ccc(C(=O)O)cc3)cc2CNc2ccc(Br)cc2)cc1 | 85.4% (inactive) |
| CCS(=O)(=O)N[C@@H]1O[C@H](COC(C)=O)C(OC(C)=O)[C@H](OC(C)=O)C1OC(C)=O (stereo not given in full) | 83.7% (inactive) |
| CCC(C)(C)c1ccc(OCCCCCCN2CCN(c3ccc(C)c(Cl)c3)CC2)cc1 | 84.6% (inactive) |
| Cc1ncc(C(=O)Nc2ccc(CN3CCN(C)CC3)c(C(F)(F)F)c2)cc1C#Cc1c(N)ncc2ccccc12 | -85.7% (active) |

| SMILES | growth |
| --- | --- |
| COc1ccc2cnc(N)c(C#Cc3cc(C(=O)Nc4ccc(CN5CCN(C)CC5)c(C(F)(F)F)c4)cnc3C)c2c1 | 69.7% (inactive) |
| COc1ccc(-c2nc(SCC(C)C)nc(Nc3ccc(C(=O)O)cc3)c2C#N)cc1 | 84.7% (inactive) |
| CCCCCCCCCCCCCCCCC(=O)O.CCCCCCCCCCCCCCCCCC(=O)O.CCCCCCCCCCCCCCCCCC(=O)O.CCCCCCCCCCCCCCCCCC(=O)O.CCCCCCCCCCCCCCCCCC(=O)O.CO[CH-]OC12COC1CC(O)C1(C)C(O)C(OC(C)O)C3=C(C)C(OC(=O)C(O)C([NH-])c4ccccc4)CC(O)(C(OC(=O)c4ccccc4)C21)C3(C)C.[Cu+].[Zn].[Zn].[Zn].[Zn].[Zn] (stereo not given) | 16.4% (inactive) |
| O=C1c2cc([N+](=O)[O-])ccc2-c2cc(Cl)c(NC(=O)C(F)(F)F)cc21 | 113% (inactive) |
| CCCNC(=O)Oc1ccc(/C(=C(/C)Cc2ccc(OC)cc2)c2ccc(OCCN3CCCCC3)cc2)cc1 | 84.8% (inactive) |
| CC(=O)CCS(=O)c1ccccc1 (stereo not given) | 82.7% (inactive) |
| N#CC1=C(N2CCOCC2)NC2c3ccccc3Sc3ccccc3N2C1=N (stereo not given) | 83.6% (inactive) |
| CC(C)(C)OC(=O)N1C/C(=C\c2ccccc2)C(=O)/C(=C/c2ccccc2)C1 | 72% (inactive) |
| N#Cc1ccc(NC2c3ccccc3CC2O)cc1 (stereo not given) | 104% (inactive) |
| CC([C@H]1CCC2C3CCC4C[C@@H](N)CC[C@]4(C)C3CC[C@@]21C)N(C)C (stereo not given in full) | 102% (inactive) |
| CCN(CC)c1ccc2nc3ccc(N=Nc4ccc(O)cc4)cc3[n+](-c3ccccc3)c2c1 | 37.2% (inactive) |
| CC(C)CSc1nc(-c2ccc(F)cc2)c(C#N)c(N2CCCCC2)n1 | 82.6% (inactive) |
| Cc1ccc(C(=O)Nc2ccc(CN3CCN(C)CC3)c(C(F)(F)F)c2)cc1C#Cc1cnc(N)c2ccc(C#N)cc12 | 60.6% (inactive) |
| CCCCCN1CCN(C(CC(=O)c2ccccc2)C(=O)c2ccccc2)CC1 (stereo not given) | 1.49% (active) |
| COc1ccc2cc(C(C)C(=O)Nc3ccc(S(=O)(=O)Nc4cc(C)on4)cc3)ccc2c1 (stereo not given) | 89.7% (inactive) |
| CN1CCN(Cc2ccc(NC(=O)c3ccc(C#Cc4c(N)ncc5ccc(F)cc45)cc3)cc2C(F)(F)F)CC1 | -85.2% (active) |
| CSC1=Nc2c(c(C)c(-c3ccccc3)n2CCCCl)C2=NC(=O)CN12 | 55.8% (inactive) |
